TR-FRET SRC-2 ct = TR-FRET artefact, counter-screen to PPARgamma/SRC-2 agonist assay | TR-FRET ratio at 8 µM | 200,000 compounds, 0.4% hits | hits give high values
PPARg SRC-1 ag = PPARgamma-driven SRC-1 recruitment agonism; P37231; PPARgamma-SRC-1 coactivator recruitment biochemical assay; activation, % at 8 µM; 200,000 compounds, 0.41% hits; AID 631; in the data active means activation above about 19%;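 further: 0% = DMSO and 100% = reference agonist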
Target sequence (P37231 whole entry, looked up): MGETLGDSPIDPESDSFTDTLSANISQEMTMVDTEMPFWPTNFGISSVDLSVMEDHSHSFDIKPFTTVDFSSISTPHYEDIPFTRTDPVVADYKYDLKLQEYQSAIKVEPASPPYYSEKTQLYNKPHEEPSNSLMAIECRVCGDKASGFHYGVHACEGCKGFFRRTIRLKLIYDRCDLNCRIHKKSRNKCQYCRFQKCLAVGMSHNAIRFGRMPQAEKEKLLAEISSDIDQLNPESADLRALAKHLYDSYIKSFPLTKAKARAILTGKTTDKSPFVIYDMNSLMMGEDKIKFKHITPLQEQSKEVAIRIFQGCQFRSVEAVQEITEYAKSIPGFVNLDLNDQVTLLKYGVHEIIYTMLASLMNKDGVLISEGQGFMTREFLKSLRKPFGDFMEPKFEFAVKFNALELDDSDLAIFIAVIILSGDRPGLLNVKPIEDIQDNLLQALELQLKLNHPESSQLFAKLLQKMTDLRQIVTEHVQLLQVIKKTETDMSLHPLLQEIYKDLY
PPARg SRC2 recr = PPARgamma-driven SRC-2 recruitment agonism | P37231 | PPARgamma LBD-SRC-2 recruitment, biochemical | activation, % at 8 µM | 200,000 compounds, 0.34% hits; in the data active means activation above about 22%;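 further: 0% = vehicle and 100% = reference agonist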
PPARg SRC3 recr = promotes SRC-3 coactivator recruitment by human PPARgamma; P37231; biochemical PPARgamma/SRC-3 coactivator recruitment assay; activation, % at 8 µM; 200,000 compounds, 0.26% hits; AID 731; in the data active means activation above about 23%;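 further: 0% = DMSO and 100% = reference agonist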
SRC1 TRFRET art = TR-FRET artefact, counter-screen to PPARgamma/SRC-1 agonist assay. TR-FRET ratio at 8 µM. 99,000 compounds, 0.34% hits. TR-FRET detection artefact counter-screen, emission ratio; hits give high values. AID 1051; in the data active means TR-FRET ratio above about 2300
SRC3 TRFRET art = TR-FRET artefact, counter-screen to PPARgamma/SRC-3 agonist assay. PPARgamma/SRC-3 format; hits give high values. TR-FRET ratio at 8 µM. 99,000 compounds, 0.39% hits. AID 1048
* marks the source's active call; other numbers are inactive results. Most compounds without a hit are left out; they make up all but 0.9% or so of the library. Unless noted, no stated cut-off is given here; in the data, active means TR-FRET ratio above about 2000; inactive means the rest.

For N#Cc1cccc(NC(=O)COC(=O)c2ccccc2Sc2ccccc2C#N)c1 the results were TR-FRET SRC-2 ct 1920, PPARg SRC-1 ag -3, PPARg SRC2 recr 3, PPARg SRC3 recr 2, SRC1 TRFRET art 1775 and SRC3 TRFRET art 2131*.
Screening CC(=O)c1sc(NC(=O)c2ccc(C)c(C)c2)nc1C returned TR-FRET SRC-2 ct 1603, PPARg SRC-1 ag -4, PPARg SRC2 recr -4, PPARg SRC3 recr -1, SRC1 TRFRET art 1400 and SRC3 TRFRET art 1583.
For Cc1ccc(-c2csc(N/N=C/c3ccco3)n2)cc1 the results were TR-FRET SRC-2 ct 1751, PPARg SRC-1 ag -5, PPARg SRC2 recr 3 and PPARg SRC3 recr 9.
For CCC1CCCCN1C(=O)CSc1nc(N)cc(N)n1 (stereo not drawn) the results were TR-FRET SRC-2 ct 1990*, PPARg SRC-1 ag 0, PPARg SRC2 recr 0, PPARg SRC3 recr 1, SRC1 TRFRET art 1816 and SRC3 TRFRET art 1654.
For O=[N+]([O-])c1cc(-c2n[nH]c(-c3ccccc3)n2)cc([N+](=O)[O-])c1 the results were TR-FRET SRC-2 ct 1577, PPARg SRC-1 ag 11, PPARg SRC2 recr 7 and PPARg SRC3 recr 6.
For Cn1c(=O)cc(SCC(=O)NCC2COc3ccccc3O2)c2ccccc21 (stereo not drawn) the results were TR-FRET SRC-2 ct 1878, PPARg SRC-1 ag 4, PPARg SRC2 recr 15 and PPARg SRC3 recr 12.
For O=C1C2CCCN2c2ccc(S(=O)(=O)N3CCOCC3)cc2N1Cc1cccc(C(F)(F)F)c1 (stereo not drawn) the results were TR-FRET SRC-2 ct 1640, PPARg SRC-1 ag 4, PPARg SRC2 recr 6 and PPARg SRC3 recr 5.
Screening NNc1nc2c(-c3ccc(F)cc3)nnn2c2ccccc12 returned TR-FRET SRC-2 ct 1767, PPARg SRC-1 ag 24*, PPARg SRC2 recr 9, PPARg SRC3 recr 6, SRC1 TRFRET art 1861 and SRC3 TRFRET art 1482.
Screening Cn1c(=O)n(C)c2cc(NC(=O)c3ccccc3[N+](=O)[O-])c(Br)cc21 returned TR-FRET SRC-2 ct 1997*, PPARg SRC-1 ag 1, PPARg SRC2 recr 12, PPARg SRC3 recr 4, SRC1 TRFRET art 1816 and SRC3 TRFRET art 1726.
CCCOc1ccc(/C=N/Nc2ccccc2[N+](=O)[O-])c(O)c1 was read as TR-FRET SRC-2 ct 1698, PPARg SRC-1 ag 6, PPARg SRC2 recr 3, PPARg SRC3 recr 0, SRC1 TRFRET art 1938 and SRC3 TRFRET art 1545.
COc1ccc(C2=NN(C(=O)CSc3cn(C)c4ccccc34)C(c3ccc(OC)cc3)C2)cc1 (stereo not drawn) was read as TR-FRET SRC-2 ct 9469*, PPARg SRC-1 ag 0, PPARg SRC2 recr 5 and PPARg SRC3 recr 9.
Cn1cnnc1Sc1cc(N2CCN(S(=O)(=O)c3ccc(Cl)c(Cl)c3)CC2)ccc1[N+](=O)[O-] was read as TR-FRET SRC-2 ct 1357, PPARg SRC-1 ag -2, PPARg SRC2 recr -1 and PPARg SRC3 recr 0.
`COc1cnn(-c2ccccc2)c(=O)c1SCc1ccc(Cl)cc1Cl` gave TR-FRET SRC-2 ct 1479, PPARg SRC-1 ag -1, PPARg SRC2 recr 6 and PPARg SRC3 recr 3.
Screening COc1ccccc1C(=O)NC(=S)/C=C1/N(C)c2ccccc2C1(C)C returned TR-FRET SRC-2 ct 1664, PPARg SRC-1 ag 13, PPARg SRC2 recr 17, PPARg SRC3 recr 11, SRC1 TRFRET art 2384* and SRC3 TRFRET art 1894.
For COc1ccc2c(c1)oc(=O)c1ccccc12 the results were TR-FRET SRC-2 ct 1366, PPARg SRC-1 ag -1, PPARg SRC2 recr -2, PPARg SRC3 recr -4, SRC1 TRFRET art 1968 and SRC3 TRFRET art 1747.
Screening Cc1cc2cc(CNC(=O)c3ccc(S(=O)(=O)N(C)C)cc3)ccc2n1C returned TR-FRET SRC-2 ct 2108*, PPARg SRC-1 ag -3, PPARg SRC2 recr 3 and PPARg SRC3 recr 2.
CCOC(=O)C1C(=O)NC(SC)=C(C#N)C1c1ccccc1F (stereo not drawn) was read as TR-FRET SRC-2 ct 1568, PPARg SRC-1 ag 10, PPARg SRC2 recr 5, PPARg SRC3 recr 1, SRC1 TRFRET art 1865 and SRC3 TRFRET art 1639.
Screening Cc1onc(-c2c(Cl)cccc2Cl)c1C(=O)Nc1ccc2c(c1)OCO2 returned TR-FRET SRC-2 ct 1501, PPARg SRC-1 ag -6, PPARg SRC2 recr 1 and PPARg SRC3 recr 12.
For CCOc1ccc(NC(=S)Nc2ccc3nsnc3c2)cc1 the results were TR-FRET SRC-2 ct 1676, PPARg SRC-1 ag 15, PPARg SRC2 recr 9, PPARg SRC3 recr 13, SRC1 TRFRET art 2443* and SRC3 TRFRET art 2027.
For Cc1ccc(C)c(N2CCN(C(=O)CCCn3c(=S)[nH]c4cc5c(cc4c3=O)OCO5)CC2)c1 the results were TR-FRET SRC-2 ct 2000*, PPARg SRC-1 ag 9, PPARg SRC2 recr 10 and PPARg SRC3 recr 11.
For CCOC(=O)c1sc(=NC(=O)CCSc2ccccc2)n(C)c1C the results were TR-FRET SRC-2 ct 1413, PPARg SRC-1 ag 6, PPARg SRC2 recr -4, PPARg SRC3 recr 6, SRC1 TRFRET art 2065 and SRC3 TRFRET art 2393*.
`O=C(COC(=O)c1ccco1)NCC1CCCO1` (stereo not drawn) gave TR-FRET SRC-2 ct 1475, PPARg SRC-1 ag 7, PPARg SRC2 recr -5 and PPARg SRC3 recr -2.
Cc1ccc(-c2nc3ccccc3c(=O)n2CCCN2CCOCC2)cc1 was read as TR-FRET SRC-2 ct 1786, PPARg SRC-1 ag 13, PPARg SRC2 recr 8 and PPARg SRC3 recr 9.
For CCN(CC)c1ccc(C=Nc2ccccc2)c(O)c1 the results were TR-FRET SRC-2 ct 1517, PPARg SRC-1 ag -4, PPARg SRC2 recr 6 and PPARg SRC3 recr 10.
For Cc1ccc(S(=O)(=O)NCc2ccc3c(c2)cc(C)n3C)cc1 the results were TR-FRET SRC-2 ct 2007*, PPARg SRC-1 ag 8, PPARg SRC2 recr 6 and PPARg SRC3 recr 2.
Screening O=C(COC(=O)C1CCN(S(=O)(=O)c2cccs2)CC1)c1ccc2c(c1)OCCO2 returned TR-FRET SRC-2 ct 2115*, PPARg SRC-1 ag -6, PPARg SRC2 recr -7 and PPARg SRC3 recr -11.
Screening O=C(Nc1ccc2c(c1)OCCO2)c1cc2sccc2n1Cc1ccccc1 returned TR-FRET SRC-2 ct 1989*, PPARg SRC-1 ag 4, PPARg SRC2 recr 7 and PPARg SRC3 recr 2.
`CCN(CC)c1ccc(NC(=O)Cn2ncc3c(C)n(Cc4ccccc4F)c(C)c3c2=O)c(C)c1` gave TR-FRET SRC-2 ct 1632, PPARg SRC-1 ag 8, PPARg SRC2 recr 0, PPARg SRC3 recr -1, SRC1 TRFRET art 1610 and SRC3 TRFRET art 1507.
For C#CCn1c(=NC(=O)CN2C(=O)CCC2=O)sc2cc(S(N)(=O)=O)ccc21 the results were TR-FRET SRC-2 ct 1657, PPARg SRC-1 ag 5, PPARg SRC2 recr -2, PPARg SRC3 recr 1, SRC1 TRFRET art 1763 and SRC3 TRFRET art 1674.

From PubChem
